The supplement of paper PMC6992640
± gives the standard deviation of the averaged measurements.

test system: HCI16 (cells of a triple-negative basal-like breast cancer xenograft); assay: cell viability (% of vehicle); higher = less cytotoxic; conditions: 10 µM; 72 h
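Note: PDX cells carrying CMV promoter-driven luciferase, viability read as total photon flux per second by IVIS imaging following D-luciferin, vehicle control 0.1% DMSO.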

Row | SMILES | cell viability
1 | CC(=O)N[C@H](Cc1ccc2ccccc2c1)C(=O)N[C@H](Cc1ccc(Cl)cc1)C(=O)N[C@H](Cc1cccnc1)C(=O)N[C@@H](CO)C(=O)N[C@@H](Cc1ccc(O)cc1)C(=O)N[C@H](CCCNC(N)=O)C(=O)N[C@@H](CC(C)C)C(=O)N[C@@H](CCCNC(=N)N)C(=O)N1CCC[C@H]1C(=O)N[C@H](C)C(N)=O [Cetrorelix] | 151
2 | COc1ccc(C=Cc2cc(OC)c(OC)c(OC)c2)cc1OP(=O)([O-])[O-].[Na+].[Na+] [Fosbretabulin (Combretastatin A4 Phosphate (CA4P)) Disodium] | 132
3 | COC(=O)NC(C(=O)NC(Cc1ccccc1)C(O)CN(Cc1ccc(-c2ccccn2)cc1)NC(=O)C(NC(=O)OC)C(C)(C)C)C(C)(C)C.O=S(=O)(O)O (configuration not stated) | 138
4 | NC(=O)N1CCC(CC(=O)N2CCC(C3c4ncc(Br)cc4CCc4cc(Cl)cc(Br)c43)CC2)CC1 (configuration not stated) [Lonafarnib] | 170
5 | C#C[C@]1(O)CC[C@H]2[C@@H]3CCC4=CCCC[C@@H]4[C@H]3C(=C)C[C@@]21CC [Desogestrel] | 97.5

test system: UCD52 (cells of a triple-negative basal-like breast cancer xenograft); assay: as above; conditions: 10 µM; 72 h

Row | SMILES | cell viability
6 | Cc1ccc(-n2[nH]c(C)c(NN=C3C=CC=C(c4cccc(C(=O)O)c4)C3=O)c2=O)cc1C.NCCO.NCCO [Eltrombopag Olamine] | 76.8 ± 6.6
7 | CCN1CCN(c2cc3c(cc2F)c(=O)c(C(=O)O)cn3C2CC2)CC1 [Enrofloxacin] | 124 ± 5.2
8 | C[N+]1(C)C2CCC1CC(OC(=O)C(O)c1ccccc1)C2.[Br-] (configuration not stated) [Homatropine Methylbromide] | 104 ± 1.8
9 | COc1ccc(C2CNC(=O)C2)cc1OC1CCCC1 (stereo not drawn) [S- (+)-Rolipram] | 99.5 ± 11
10 | CO[C@H]1/C=C/O[C@@]2(C)Oc3c(C)c(O)c4c(O)c(c5c(nc6cc(C)ccn65)c4c3C2=O)NC(=O)/C(C)=C\C=C\[C@H](C)[C@H](O)[C@@H](C)[C@H](O)[C@@H](C)[C@H](OC(C)=O)[C@@H]1C [Rifaximin (Xifaxan)] | 91.9 ± 7.9
11 | CS(=O)(=O)N1CCN(Cc2cc3nc(-c4cccc5[nH]ncc45)nc(N4CCOCC4)c3s2)CC1 | 88.5 ± 15
12 | O=C(O)C1=COC(OC2OC(CO)C(O)C(O)C2O)C2C(CO)=CCC12 (configuration not stated) [Geniposidic acid] | 99.8 ± 10
13 | CCC(CC)C(NC(C)=O)C1C(N=C(N)N)CC(C(=O)O)C1O (configuration not stated) [Peramivir] | 81.6 ± 14
14 | CC(C)NCC(O)c1ccc(NS(C)(=O)=O)cc1.Cl (configuration not stated) [Sotalol hydrochloride] | 116 ± 4.6
15 | Cc1cc(NS(=O)(=O)c2ccc(N)cc2)no1 [Sulfamethoxazole] | 99.6 ± 4.2
16 | CCC(C)C(=O)OC1CC(C)C=C2C=CC(C)C(CCC3CC(O)CC(=O)O3)C21 (configuration not stated) [Lovastatin] | 50.7 ± 5.3
17 | Nc1nc(Cl)nc2c1ncn2C1OC(CO)C(O)C1F (configuration not stated) [Clofarabine] | 143 ± 24
18 | CC(=O)[N-]S(=O)(=O)c1ccc(N)cc1.[Na+] [Sulfacetamide Sodium] | 72.9 ± 1.1
19 | Cc1cccc(C)c1NC(=O)C1CCCCN1C.Cl (configuration not stated) [Mepivacaine HCl] | 70.4 ± 3.6
20 | Cc1onc(-c2ccccc2Cl)c1C(=O)NC1C(=O)N2C1SC(C)(C)C2C(=O)[O-].O.[Na+] (configuration not stated) [Cloxacillin Sodium] | 154 ± 38
21 | CN1CCC(=C2c3ccccc3C=Cc3ccccc32)CC1.Cl [Cyproheptadine hydrochloride] | 79.8 ± 13
22 | NCCCCC(NC(CCc1ccccc1)C(=O)O)C(=O)N1CCCC1C(=O)O.O.O (configuration not stated) [Lisinopril dihydrate] | 105 ± 0.53
23 | NC(=O)C1CCCc2c1[nH]c1ccc(Cl)cc21 (configuration not stated) | 128 ± 12
24 | CC(=O)O[C@@]12CO[C@@H]1C[C@H](O)[C@@]1(C)C(=O)[C@H](O)C3=C(C)[C@@H](OC(=O)[C@H](O)[C@@H](NC(=O)OC(C)(C)C)c4ccccc4)C[C@@](O)([C@@H](OC(=O)c4ccccc4)[C@H]21)C3(C)C [Docetaxel] | 82 ± 10

Row | SMILES | cell viability
25 | COc1c(C)c2c(c(O)c1CC=C(C)CCC(=O)O)C(=O)OC2 [Mycophenolic acid] | 94 ± 6.1
26 | CC(=O)N1CCN(c2ccc(OCC3COC(Cn4ccnc4)(c4ccc(Cl)cc4Cl)O3)cc2)CC1 (single isomer, unassigned; (+)) [(+)-Ketoconazole] | 44.6 ± 2.7
27 | CC1COc2c(N3CCN(C)CC3)c(F)cc3c(=O)c(C(=O)O)cn1c23 (configuration not stated) [Ofloxacin] | 138.6 ± 1
28 | NC(N)=NS(=O)(=O)c1ccc(N)cc1 [Sulfaguanidine] | 85.4 ± 6.9
29 | Cc1cc(C2CCCCC2)n(O)c(=O)c1 [Ciclopirox] | 92.7 ± 3.6
30 | Cl.NC12CC3CC(CC(C3)C1)C2 [Amantadine HCl] | 93.3 ± 2.1
31 | CCOc1nc2cccc(C(=O)OCc3oc(=O)oc3C)c2n1Cc1ccc(-c2ccccc2-c2nc(=O)o[nH]2)cc1 [Azilsartan Medoxomil] | 111 ± 8.7
32 | NNC(=O)c1ccncc1.Nc1ccc(C(=O)O)c(O)c1 [Pasiniazid] | 95.1 ± 3.1
33 | CCOc1cc(N)c(Cl)cc1C(=O)NCC1CN(Cc2ccc(F)cc2)CCO1.O=C(O)CC(O)(CC(=O)O)C(=O)O (configuration not stated) [Mosapride Citrate] | 106 ± 2.8
34 | Cc1cc(C2CCCCC2)n(O)c(=O)c1.NCCO [Ciclopirox ethanolamine] | 63.4 ± 8.2
35 | Nc1cccc2c1C(=O)N(C1CCC(=O)NC1=O)C2=O (configuration not stated) [Pomalidomide (CC-4047)] | 104 ± 3.8
36 | COC1C(OC(N)=O)C(O)C(Oc2ccc3c(O)c(NC(=O)c4ccc([O-])c(CC=C(C)C)c4)c(=O)oc3c2C)OC1(C)C.[Na+] (configuration not stated) [Novobiocin Sodium] | 120 ± 16
37 | O=C1NC(=O)[C@@H](c2c[nH]c3ccccc23)[C@H]1c1cn2c3c(cccc13)CCC2 [Tivantinib (ARQ 197)] | 81.8 ± 4.7
38 | CNCc1ccc(-c2[nH]c3cc(F)cc4c3c2CCNC4=O)cc1.O=P(O)(O)O | 126 ± 39
39 | CC(=O)N[C@H](Cc1ccc2ccccc2c1)C(=O)N[C@H](Cc1ccc(Cl)cc1)C(=O)N[C@H](Cc1cccnc1)C(=O)N[C@@H](CO)C(=O)N[C@@H](Cc1ccc(O)cc1)C(=O)N[C@H](CCCNC(N)=O)C(=O)N[C@@H](CC(C)C)C(=O)N[C@@H](CCCNC(=N)N)C(=O)N1CCC[C@H]1C(=O)N[C@H](C)C(N)=O [Cetrorelix] | 96.1 ± 7
40 | COc1ccc(C=Cc2cc(OC)c(OC)c(OC)c2)cc1OP(=O)([O-])[O-].[Na+].[Na+] [Fosbretabulin (Combretastatin A4 Phosphate (CA4P)) Disodium] | 86 ± 16
41 | COC(=O)NC(C(=O)NC(Cc1ccccc1)C(O)CN(Cc1ccc(-c2ccccn2)cc1)NC(=O)C(NC(=O)OC)C(C)(C)C)C(C)(C)C.O=S(=O)(O)O (configuration not stated) | 113 ± 14
42 | C#C[C@]1(O)CC[C@H]2[C@@H]3CCC4=CCCC[C@@H]4[C@H]3C(=C)C[C@@]21CC [Desogestrel] | 74.4 ± 2
